Measured values from the supplement of paper PMC10849652.
The full data set covers some 8,800 targets. This sample favours those with a hit. About 0.5% of all pairs of compound and target were hits.

What was measured:
Assay in all cases: log2 fold change, soluble protein after heating vs DMSO (PISA); higher = thermal stabilisation; K562 lysate, 10 uM; active = over 0.2 and 3.5 SD of the protein, either way, in both replicates (recomputed)
[1] = compound: C1=CC=C(C=C1)[C@H](COC2=CC3=C(C=C2)NC(=O)N3)NC(=O)C4=CC=CN(C4=O)CC5=CC(=C(C=C5)F)F
Procedure, shortened: (§1)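 To prepare the extract, K562 pellets were dounce-homogenised in PBS pH 7.4 with 1 mM MgCl2, giving crude material at 1 mg/mL protein. This was treated with 10 μM compound for 30 min, then heated in aliquots for 3 min over 48°C-58°C before pooling and addition of NP-40 to 0.5% at 4°C. Centrifugation at 21,000xg for 90 min left soluble protein in the supernatant, which TMTpro 16plex LC-MS/MS quantified with equalised channel sums. Results are log-two fold changes in thermal stability compared with solvent controls, from duplicates.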

[2] = compound: CC1=C(SC2=C1C(=N[C@H](C3=NN=C(N32)C)CC(=O)N)C4=CC=C(C=C4)Cl)C
Procedure, shortened: as §1

[3] = compound: CC1=C2C(=CC=C1)N=C(N(C2=O)C3=CC=CC=C3C)CN4C=NC5=C(N=CN=C54)N
Procedure, shortened: as §1

[4] = compound: Cc1sc2c(c1C)C(c1ccc(Cl)cc1)=N[C@@H](CC(=O)OC(C)(C)C)c1nnc(C)n1-2
Procedure, shortened: as §1

[5] = compound: c1ccc([C@@H]2C[C@H]2NC2CCNCC2)cc1
Procedure, shortened: as §1

Measured: log2 fold change

MAP4 (UniProt P27816)
inactive: [1] 0.027 | [2] 0.012 | [3] -0.012 | [4] -0.027 | [5] -0.043

MANEA (UniProt Q5SRI9)
inactive: [1] 0.146 | [2] -0.009 | [3] 0.044 | [4] 0.029 | [5] -0.161

MAP2K2 (UniProt P36507)
inactive: [1] -0.04 | [2] 0.022 | [3] -0.047 | [4] -0.068 | [5] 0.064

LARP4B (UniProt Q92615)
inactive: [1] 0.031 | [2] -0.034 | [3] 0.002 | [4] 0.03 | [5] -0.037

KIF26A (UniProt Q9ULI4)
inactive: [1] 0.044 | [2] -0.011 | [3] 0.053 | [4] 0.09 | [5] -0.018

LZTR1 (UniProt Q8N653)
inactive: [1] -0.237 | [2] 0.004 | [3] 0.005 | [4] -0.004 | [5] 0.036

MRPL10 isoform 2 (UniProt Q7Z7H8)
inactive: [1] -0.053 | [2] 0.097 | [3] 0.023 | [4] -0.026 | [5] 0.016

LTN1 isoform 3 (UniProt O94822)
inactive: [1] -0.059 | [2] 0 | [3] 0.027 | [4] -0.025 | [5] 0.04

MAST4 (UniProt O15021)
UniProt O15021, sequence (O15021 whole entry, looked up): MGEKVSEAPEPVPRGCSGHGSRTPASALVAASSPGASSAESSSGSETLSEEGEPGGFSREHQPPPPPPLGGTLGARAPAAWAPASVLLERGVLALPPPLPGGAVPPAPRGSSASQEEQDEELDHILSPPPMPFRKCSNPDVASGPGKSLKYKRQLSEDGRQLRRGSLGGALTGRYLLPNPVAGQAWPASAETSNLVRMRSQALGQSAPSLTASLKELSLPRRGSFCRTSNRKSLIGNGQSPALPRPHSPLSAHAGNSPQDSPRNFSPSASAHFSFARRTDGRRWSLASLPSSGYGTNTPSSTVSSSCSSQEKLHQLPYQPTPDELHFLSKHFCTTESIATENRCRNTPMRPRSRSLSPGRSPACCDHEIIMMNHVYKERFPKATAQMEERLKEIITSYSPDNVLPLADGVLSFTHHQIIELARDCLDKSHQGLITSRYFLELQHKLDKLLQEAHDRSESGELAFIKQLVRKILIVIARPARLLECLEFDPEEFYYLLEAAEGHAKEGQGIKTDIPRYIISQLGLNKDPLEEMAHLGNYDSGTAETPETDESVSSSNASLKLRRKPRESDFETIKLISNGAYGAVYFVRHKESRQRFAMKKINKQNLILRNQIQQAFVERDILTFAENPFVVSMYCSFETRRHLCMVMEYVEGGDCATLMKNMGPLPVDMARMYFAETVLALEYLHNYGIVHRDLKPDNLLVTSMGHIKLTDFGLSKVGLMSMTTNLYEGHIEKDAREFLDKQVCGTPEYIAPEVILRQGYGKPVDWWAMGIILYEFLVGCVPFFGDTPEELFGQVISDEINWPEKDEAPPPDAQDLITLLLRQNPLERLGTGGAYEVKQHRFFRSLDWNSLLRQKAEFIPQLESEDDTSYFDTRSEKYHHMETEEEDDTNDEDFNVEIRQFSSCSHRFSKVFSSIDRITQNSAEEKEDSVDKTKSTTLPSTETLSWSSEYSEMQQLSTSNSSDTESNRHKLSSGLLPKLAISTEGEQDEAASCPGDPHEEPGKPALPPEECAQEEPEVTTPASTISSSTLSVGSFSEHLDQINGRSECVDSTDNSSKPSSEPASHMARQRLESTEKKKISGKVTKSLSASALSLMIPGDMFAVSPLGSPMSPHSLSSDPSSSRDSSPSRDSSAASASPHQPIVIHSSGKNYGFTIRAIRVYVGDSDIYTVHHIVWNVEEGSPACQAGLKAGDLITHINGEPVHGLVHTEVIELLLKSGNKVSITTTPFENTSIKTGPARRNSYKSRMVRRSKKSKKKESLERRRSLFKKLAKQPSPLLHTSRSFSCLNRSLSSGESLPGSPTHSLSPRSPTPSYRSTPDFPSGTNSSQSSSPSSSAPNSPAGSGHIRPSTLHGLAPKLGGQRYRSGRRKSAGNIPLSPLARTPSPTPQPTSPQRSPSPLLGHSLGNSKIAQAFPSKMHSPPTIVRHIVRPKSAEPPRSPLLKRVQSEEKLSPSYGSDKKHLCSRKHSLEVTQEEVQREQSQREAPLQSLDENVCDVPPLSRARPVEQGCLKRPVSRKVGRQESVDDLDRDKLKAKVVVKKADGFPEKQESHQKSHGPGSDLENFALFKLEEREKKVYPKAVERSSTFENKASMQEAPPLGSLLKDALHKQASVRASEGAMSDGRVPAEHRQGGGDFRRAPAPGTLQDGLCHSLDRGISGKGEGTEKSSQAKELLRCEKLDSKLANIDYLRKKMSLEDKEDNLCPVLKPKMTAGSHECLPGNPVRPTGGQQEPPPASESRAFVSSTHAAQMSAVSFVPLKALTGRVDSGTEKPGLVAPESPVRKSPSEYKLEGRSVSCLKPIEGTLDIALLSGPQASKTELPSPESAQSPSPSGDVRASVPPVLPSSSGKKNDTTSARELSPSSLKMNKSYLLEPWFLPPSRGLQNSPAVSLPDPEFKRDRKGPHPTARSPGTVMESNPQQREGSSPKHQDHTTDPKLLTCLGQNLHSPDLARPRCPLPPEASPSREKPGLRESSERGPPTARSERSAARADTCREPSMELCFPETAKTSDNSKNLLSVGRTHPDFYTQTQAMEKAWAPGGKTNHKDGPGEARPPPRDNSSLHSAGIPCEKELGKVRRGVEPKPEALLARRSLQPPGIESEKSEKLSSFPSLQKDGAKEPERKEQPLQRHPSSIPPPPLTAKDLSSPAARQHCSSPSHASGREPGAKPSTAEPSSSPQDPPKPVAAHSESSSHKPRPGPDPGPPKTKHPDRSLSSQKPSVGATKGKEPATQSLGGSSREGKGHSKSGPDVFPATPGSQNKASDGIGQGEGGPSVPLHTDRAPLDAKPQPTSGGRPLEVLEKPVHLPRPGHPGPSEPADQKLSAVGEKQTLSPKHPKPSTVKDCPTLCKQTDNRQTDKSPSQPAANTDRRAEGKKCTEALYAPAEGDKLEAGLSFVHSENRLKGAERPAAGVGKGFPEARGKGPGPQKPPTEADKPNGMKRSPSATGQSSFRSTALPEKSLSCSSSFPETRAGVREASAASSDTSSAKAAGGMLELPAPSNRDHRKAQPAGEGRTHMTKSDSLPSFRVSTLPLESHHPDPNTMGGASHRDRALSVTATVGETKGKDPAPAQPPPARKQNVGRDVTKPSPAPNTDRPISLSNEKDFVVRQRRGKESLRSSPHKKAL
inactive: [1] 0.007 | [2] -0.019 | [3] -0.037 | [4] 0.023 | [5] 0

MRPL46 (UniProt Q9H2W6)
inactive: [1] 0.022 | [2] -0.012 | [3] 0.021 | [4] 0.026 | [5] 0.199

MAP1S (UniProt Q66K74)
UniProt Q66K74, sequence (Q66K74 whole entry, looked up): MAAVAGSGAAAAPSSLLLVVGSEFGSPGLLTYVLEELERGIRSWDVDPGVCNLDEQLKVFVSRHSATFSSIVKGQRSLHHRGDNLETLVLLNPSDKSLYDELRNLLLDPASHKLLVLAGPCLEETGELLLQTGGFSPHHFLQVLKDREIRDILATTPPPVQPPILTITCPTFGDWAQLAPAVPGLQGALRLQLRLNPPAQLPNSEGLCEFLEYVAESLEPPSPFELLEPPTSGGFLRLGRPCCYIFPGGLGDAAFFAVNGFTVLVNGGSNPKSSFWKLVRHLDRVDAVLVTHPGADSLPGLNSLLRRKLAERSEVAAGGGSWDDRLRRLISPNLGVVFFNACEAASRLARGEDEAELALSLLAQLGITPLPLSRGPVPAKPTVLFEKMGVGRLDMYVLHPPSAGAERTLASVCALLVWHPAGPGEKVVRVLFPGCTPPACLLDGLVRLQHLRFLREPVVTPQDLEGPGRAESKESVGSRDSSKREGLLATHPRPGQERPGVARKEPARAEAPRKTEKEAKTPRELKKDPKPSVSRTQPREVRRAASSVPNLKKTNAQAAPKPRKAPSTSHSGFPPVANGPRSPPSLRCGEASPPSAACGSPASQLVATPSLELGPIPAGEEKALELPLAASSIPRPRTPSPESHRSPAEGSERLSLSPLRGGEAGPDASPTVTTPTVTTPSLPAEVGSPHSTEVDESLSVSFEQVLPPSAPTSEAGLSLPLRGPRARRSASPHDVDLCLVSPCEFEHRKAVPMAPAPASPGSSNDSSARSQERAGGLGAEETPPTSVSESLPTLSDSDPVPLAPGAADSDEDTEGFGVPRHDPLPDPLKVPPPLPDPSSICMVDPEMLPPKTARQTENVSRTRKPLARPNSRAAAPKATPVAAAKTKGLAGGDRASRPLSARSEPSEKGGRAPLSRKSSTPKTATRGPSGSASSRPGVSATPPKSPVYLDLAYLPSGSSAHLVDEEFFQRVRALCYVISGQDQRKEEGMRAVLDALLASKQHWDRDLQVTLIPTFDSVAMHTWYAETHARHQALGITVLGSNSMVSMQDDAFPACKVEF
inactive: [1] 0.029 | [2] 0.011 | [3] 0.021 | [4] 0.019 | [5] 0.018

LIMS1 isoform 3 (UniProt P48059)
UniProt P48059, sequence (P48059 whole entry, looked up): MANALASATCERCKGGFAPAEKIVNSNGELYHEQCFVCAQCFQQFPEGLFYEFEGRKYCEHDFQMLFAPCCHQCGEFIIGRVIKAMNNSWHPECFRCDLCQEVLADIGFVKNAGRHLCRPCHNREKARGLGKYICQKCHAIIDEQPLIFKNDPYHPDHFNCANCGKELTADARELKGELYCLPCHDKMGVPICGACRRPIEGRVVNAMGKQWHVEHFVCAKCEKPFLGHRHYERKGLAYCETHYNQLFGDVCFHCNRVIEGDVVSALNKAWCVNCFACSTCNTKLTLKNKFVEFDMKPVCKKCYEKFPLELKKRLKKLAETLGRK
inactive: [1] -0.006 | [2] 0.006 | [3] -0.026 | [4] 0.037 | [5] -0.057

LUC7L (UniProt Q9NQ29)
UniProt Q9NQ29, sequence (Q9NQ29 whole entry, looked up): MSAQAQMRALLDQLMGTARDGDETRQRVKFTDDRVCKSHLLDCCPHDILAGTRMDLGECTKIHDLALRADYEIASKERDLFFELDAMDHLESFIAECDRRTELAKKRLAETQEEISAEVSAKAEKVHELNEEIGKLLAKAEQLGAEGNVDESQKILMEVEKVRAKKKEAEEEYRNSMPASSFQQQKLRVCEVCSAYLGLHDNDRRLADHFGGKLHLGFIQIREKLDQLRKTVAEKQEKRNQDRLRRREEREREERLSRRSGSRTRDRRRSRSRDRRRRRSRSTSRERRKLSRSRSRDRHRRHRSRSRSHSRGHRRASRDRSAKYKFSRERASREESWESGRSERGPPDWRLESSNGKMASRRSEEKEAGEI
inactive: [1] 0.011 | [2] 0.013 | [3] 0.006 | [4] 0.003 | [5] 0.055

MAPKAPK2 (UniProt P49137)
UniProt P49137, sequence (P49137 whole entry, looked up): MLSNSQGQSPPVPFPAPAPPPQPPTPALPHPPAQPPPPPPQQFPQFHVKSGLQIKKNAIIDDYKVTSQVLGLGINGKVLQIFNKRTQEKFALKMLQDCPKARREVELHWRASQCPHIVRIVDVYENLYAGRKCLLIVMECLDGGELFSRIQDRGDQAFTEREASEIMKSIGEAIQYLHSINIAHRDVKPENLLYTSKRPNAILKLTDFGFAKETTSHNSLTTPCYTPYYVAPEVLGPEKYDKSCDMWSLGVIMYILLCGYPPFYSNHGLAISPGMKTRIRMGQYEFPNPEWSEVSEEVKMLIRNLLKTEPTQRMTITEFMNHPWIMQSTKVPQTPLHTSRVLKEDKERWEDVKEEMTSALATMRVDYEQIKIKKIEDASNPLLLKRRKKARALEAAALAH
inactive: [1] 0.043 | [2] 0.008 | [3] -0.053 | [4] 0.004 | [5] -0.051

KPNA2 (UniProt P52292)
inactive: [1] -0.016 | [2] 0.027 | [3] 0.035 | [4] 0.003 | [5] 0.06

MED13L (UniProt Q71F56)
inactive: [1] -0.034 | [2] 0.029 | [3] 0.028 | [4] -0.095 | [5] 0.014

MPZL1 (UniProt O95297)
inactive: [1] 0.056 | [2] 0.006 | [3] -0.068 | [4] -0.042 | [5] 0.125

MAP4 (UniProt E7EVA0)
inactive: [1] -0.024 | [2] -0.002 | [3] 0.037 | [4] -0.018 | [5] -0.041

MOCS1 isoform 8 (UniProt Q9NZB8)
inactive: [1] -0.061 | [2] -0.044 | [3] 0.058 | [4] -0.017 | [5] 0.067

MMS19 isoform 8 (UniProt Q96T76)
inactive: [1] -0.024 | [2] 0.001 | [3] 0.032 | [4] -0.005 | [5] 0.018

MRPL28 (UniProt Q13084)
inactive: [1] -0.002 | [2] -0.062 | [3] -0.026 | [4] 0.066 | [5] 0.356

MACROD1 (UniProt Q9BQ69)
inactive: [1] 0.048 | [2] 0.022 | [3] 0.004 | [4] 0.049 | [5] 0.075

KRI1 (UniProt Q8N9T8)
inactive: [1] 0.053 | [2] 0.043 | [3] 0.027 | [4] -0.048 | [5] -0.039

KNSTRN (UniProt Q9Y448)
UniProt Q9Y448, sequence (Q9Y448 whole entry, looked up): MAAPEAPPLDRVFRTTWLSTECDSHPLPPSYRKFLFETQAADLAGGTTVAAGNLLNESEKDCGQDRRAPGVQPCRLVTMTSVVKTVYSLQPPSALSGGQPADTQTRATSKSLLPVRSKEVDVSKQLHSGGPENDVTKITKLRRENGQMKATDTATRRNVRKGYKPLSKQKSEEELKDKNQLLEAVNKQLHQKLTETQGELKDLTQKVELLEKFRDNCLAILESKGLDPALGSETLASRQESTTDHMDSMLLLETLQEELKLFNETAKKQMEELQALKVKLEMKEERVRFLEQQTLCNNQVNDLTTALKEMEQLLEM
inactive: [1] 0.097 | [2] -0.057 | [3] 0 | [4] 0.002 | [5] 0.034
